A number with no mark means an inactive call. No rule for the calls is given here. Where a SMILES comes first, the peptide text is derived from it. The star is where a group is joined. Boc = CC(C)(C)OC(=O)*
Biological target: Pantothenate synthetase (Mycobacterium tuberculosis (strain ATCC 25618 / H37Rv)) (UniProt P9WIL5)
Assay: Coupled enzyme confirmation of inhibitors against recombinant Mtb PanC (AID 375);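 also: 0% = full reaction with vehicle and 100% = no enzyme background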
Conditions: coupled enzyme assay; at 10 µM, active compounds read high

Chain of Pantothenate synthetase (Mycobacterium tuberculosis (strain ATCC 25618 / H37Rv)) (P9WIL5 whole entry, looked up): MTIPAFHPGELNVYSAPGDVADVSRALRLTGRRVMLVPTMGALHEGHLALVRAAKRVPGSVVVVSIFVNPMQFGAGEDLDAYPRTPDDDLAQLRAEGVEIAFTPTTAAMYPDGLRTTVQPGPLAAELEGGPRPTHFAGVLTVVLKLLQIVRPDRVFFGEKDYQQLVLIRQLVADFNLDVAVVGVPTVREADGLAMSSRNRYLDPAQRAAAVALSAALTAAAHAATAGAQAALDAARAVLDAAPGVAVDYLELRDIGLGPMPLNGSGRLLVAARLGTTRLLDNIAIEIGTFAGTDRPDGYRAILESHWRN

| SMILES | inhibition [%] |
| --- | --- |
| CCOC(=O)c1ccc2nc(NC(NC(C)=O)(C(=O)OC)C(F)(F)F)sc2c1 (stereo not drawn) | 2 |
| Cc1ccc(S(=O)(=O)NCCC(=O)OCn2nnc3ccccc3c2=O)cc1 | 1 |
| O=C1OCCC1Sc1ncnc2sccc12 (stereo not drawn) | 0 |
| CSc1nnc2c3ccccc3n(Cc3ccccc3)c2n1 | 7 |
| C=CCN1C(=O)CS/C1=C(\C#N)S(=O)(=O)c1ccc(C)cc1 | 0 |
| CC(C)C1C2=C(CC(C)(C)CC2=O)ON1c1ccccc1 (stereo not drawn) | 1 |
| COc1cccc(NC(=O)C2C3C=CC4(O3)C2C(=O)N(C(C)C)C4C(=O)NC2CCCCC2C)c1 (stereo not drawn) | 2 |
| CCN1CCN(c2cc3c(cc2F)c(=O)c(C(=O)O)cn3C2CC2)CC1 | 0 |
| COc1ccc(S(=O)(=O)N2CCN(C3CCCCCCC3)CC2)cc1 | 1 |
| CC(C)CC(NC(=O)OC(C)(C)C)C(=O)NC(C(=O)NC(C)C(N)=O)C(C)C (stereo not drawn) (Boc-Leu-Val-Ala-NH2; configuration not given here) | 16 |
| CCOC(=O)c1ccc(CNC(=O)C(Cc2c[nH]c3ccccc23)NC(C)=O)o1 (stereo not drawn) | 3 |
| O=C(CCCN1CCC(O)(c2ccc(Cl)cc2)CC1)c1ccc(F)cc1 | 0 |
| COc1cc2c(cc1OC)CN(C(=O)COc1ccc(C#N)cc1)CC2 | 0 |
| Cc1ccc(S(=O)(=O)N2CCN(C(=O)CSc3nnnn3C)C2)cc1 | 1 |
| Cc1ccc(N2CCN(CCc3nc4cc(NS(C)(=O)=O)ccc4n3C)CC2)cc1 | 0 |
| O=C(Cn1cnc2c(oc3ccccc32)c1=O)N1CCN(c2ccccc2)CC1 | 1 |
| COc1cc2[nH]c(=O)n(CCC(=O)N3CCc4ccccc4C3)c(=O)c2cc1OC | 0 |
| Cc1cccc(CN2CCC(CNC(=O)C3CCCN(S(=O)(=O)c4cnc[nH]4)C3)CC2)c1 (stereo not drawn) | 0 |
| COc1ccc(CCNc2oc(COc3ccc(F)cc3)nc2C#N)cc1 | 0 |
| C/C(N)=C(/C#N)C(=O)COC(=O)c1cc(S(=O)(=O)N2CCCCC2)ccc1C | 0 |
| COc1ccc(C(c2nnnn2C2CCCC2)N2CCN(C3CCCC3)CC2)cc1OC (stereo not drawn) | 4 |
| O=C(CN1C(=O)c2cccc3cccc1c23)NCC1CCCO1 (stereo not drawn) | 5 |

| SMILES | inhibition [%] |
| --- | --- |
| Cn1c(=O)c2c(nc(Br)n2CCSc2nnnn2-c2ccccc2)n(C)c1=O | 0 |
| COCCCC/C(=N\OCCN)c1ccc(C(F)(F)F)cc1 | 0 |
| O=C(NCCN1C(=O)C2C3C=CC(C3)C2C1=O)N1CCCCC1 (stereo not drawn) | 0 |
| CCOC(=O)c1c(C)n(C)c2ccc(O)c(S(=O)(=O)c3ccccc3)c12 | 9 |
| CCN(C(C)=O)c1nnc(CSc2nc3ccccc3s2)s1 | 5 |
| Cn1c(=O)[nH]c(=O)c2c1nc(NC1CCCCC1)n2CC(=O)NC1CCCCC1 | 0 |
| COc1ccccc1-c1nc(SCc2ccccn2)n[nH]1 | 0 |
| COc1ccc(NC(=O)c2cc(C)on2)cc1OC | 8 |
| O=C(NCc1ccccc1)C1CCN(S(=O)(=O)N2CCCCCC2)CC1 | 2 |
| O=C1CC(c2ccc(Cl)cc2)n2nc(N3C(=O)c4ccccc4C3=O)nc2N1 (stereo not drawn) | 5 |
| O=C(CSc1nnc(-c2c[nH]c3ccccc23)o1)N(Cc1ccccc1)c1ccc(F)cc1 | 0 |
| CC1=C(C(=O)OC2CCCCC2)C(c2ccc(C)o2)C2=C(CC(C)(C)CC2=O)N1 (stereo not drawn) | 0 |
| CS(=O)(=O)NCCSCc1c(F)cccc1Cl | 3 |
| CC(C)(C)NS(=O)(=O)c1ccc(CCC(=O)O)cc1 | 0 |
| CC1CN(CC(O)COc2ccccc2C(C)(C)C)CC(C)O1 (stereo not drawn) | 0 |
| Cc1nc(CCNS(=O)(=O)c2cccs2)cs1 | 0 |
| O=C(Cn1cnc2c(cnn2-c2ccc(F)cc2)c1=O)N1CCCc2ccccc21 | 0 |
| COc1ccc2nc(NC(=O)CSc3nnc(-c4ccoc4C)n3C)sc2c1 | 2 |
| N#CC1=C(SCC(=O)NC23CC4CC(CC(C4)C2)C3)NC(=O)C(C#N)C12CCCCC2 (stereo not drawn) | 0 |
| C1=Nc2c(NCc3ccccc3)ncnc2Oc2ccccc21 | 0 |
| COCCOC(=O)C1=C(C)NC(=O)CC1c1cc2c(cc1Br)OCO2 (stereo not drawn) | 1 |
